Assay [1] can be described thus: Human pregnane X receptor (PXR) small molecule agonists, qHTS cell viability counter screen (AID 1346977). Also: nearly all actives have a fitted effect of over 50% in size. Also: potency is read from the fitted curve at half-maximal effect. In a few lines: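 Cytotoxicity counter screen run in the same wells as the PXR luciferase assay, using PXR-Luc HepG2 cells in charcoal-stripped serum medium. Viability: CellTiter-Fluor fluorescence after 24hr compound treatment.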
Background: qHTS replaces the single test concentration by a dilution series.

Assay [2] is described as follows: Caspase-3/7 induction in HepG2 cells by small molecules, qHTS assay (AID 1346978). Also: nearly all actives have a fitted effect of over 15% in size. Also: potency is read from the fitted curve at half-maximal effect. Put shortly:
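Caspase-3/7 induction was measured by Caspase-Glo 3/7 luminescence (30 min, room temperature) after a 17 hr compound exposure of wild-type HepG2 cells seeded at 2,000 per well and pre-incubated 5 hr.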

Assay [3] can be described thus: Caspase-3/7 induction in CHO-K1 cells by small molecules, qHTS cell viability counter screen (AID 1346979). Also: nearly all actives have a fitted effect of over 35% in size. Also: potency is read from the fitted curve at half-maximal effect. Put shortly: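 Cytotoxicity counter screen run in parallel with the caspase-3/7 assay: CHO-K1 cells, 16hr compound treatment at 37C, then CellTiter-Fluor for 1hr before fluorescence reading.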
Assay [4] is described as follows: Caspase-3/7 induction in CHO-K1 cells by small molecules, qHTS assay (AID 1346980). Also: nearly all actives have a fitted effect of over 15% in size. Also: potency is read from the fitted curve at half-maximal effect. In a few lines: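 Luminescent Caspase-Glo 3/7 read (30min, room temperature) quantified apoptosis induction. Cells were wild-type CHO-K1, treated with compound for 17hr at 37 C and 5% CO2.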
Assay [5] addresses Nuclear receptor subfamily 1 group I member 2 (Homo sapiens) (UniProt O75469). Nature of the assay: Human pregnane X receptor (PXR) small molecule agonists, qHTS assay (AID 1346982). Also: nearly all actives have a fitted effect of over 35% in size. Also: potency is read from the fitted curve at half-maximal effect. Put shortly:
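Reporter HepG2 cells expressing PXR-Luc are cultured in charcoal-stripped FBS (5%), treated with compounds for 24 hr at 37 C, and assayed by ONE-Glo luminescence after 30 min at room temperature.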

Assay [6] concerns the target Acetylcholinesterase (Homo sapiens) (UniProt P22303). Description: Acetylcholinesterase (AChE) small molecule antagonists: colormetric cell-based qHTS assay (AID 1347395; calls by dose curve; also: nearly all actives have a fitted effect of over 30% in size). In a few lines: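 Cells (SH-SY5Y, 2,000 per well) are seeded and left overnight at 37 C. Compound is added for 30 min, then DTNB and acetylthiocholine for a further 90 min at 37 C before absorbance-based thiocholine detection.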

Assay [7] has the same target. Description: Acetylcholinesterase (AChE) small molecule antagonists: enzyme-based qHTS assay (AID 1347397; calls by dose curve; also: nearly all actives have a fitted effect of over 55% in size). Conditions: Potency: AChE enzyme activity inhibition. In a few lines:
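First, recombinant human AChE (50 mU/mL as dispensed) received test compound or DMSO. Second, plates stood 30 min at room temperature. Third, DTNB and acetylthiocholine were added, followed by 10 min at room temperature and colorimetric detection.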

Assay [8] has the same target. Description: Acetylcholinesterase (AChE) small molecule antagonists: fluorescence cell-based qHTS assay (AID 1347398; calls by dose curve; also: nearly all actives have a fitted effect of over 50% in size). Conditions: Potency: AChE activity. Put shortly: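 Homogeneous quantitative HTS format. SH-SY5Y cells seeded at 2,000 per well settle overnight at 37 C. Compound pretreatment runs 30 min (37 C, 5% CO2); substrate/probe mix then reacts 40 min at RT before reading 490/520 nm.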

For assay [9] the target is unchanged. Nature of the assay: Acetylcholinesterase (AChE) small molecule antagonists: enzyme-based qHTS assay with human liver microsomes (AID 1347399; calls by dose curve; also: nearly all actives have a fitted effect of over 60% in size). Conditions: Potency: qHTS inhibition. In a few lines:
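Recombinant human AChE (50 mU/mL in the enzyme mix) and human liver microsomes (0.25 mg/mL final) were preincubated with compound and NADPH (0.25 mg/mL final) for 30 min at 37 C. Acetylthiocholine/DTNB was then added; thiocholine was read colorimetrically after 10 min at room temperature.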

For assay [10], the target named is Cytochrome P450 2D6 (Homo sapiens) (UniProt P10635). Nature of the assay: Cytochrome P450 Family 2 Subfamily D Member 6 (CYP2D6) small molecule antagonists: luciferase reporter qHTS assay (AID 1671196). Also: nearly all actives have a fitted effect of over 50% in size. Also: potency is read from the fitted curve at half-maximal effect. Put shortly: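 Test chemicals meet CYP2D6 plus proluciferin substrate (10 min, RT); NADPH regenerating solution then drives turnover for 1 h. Detection reagent halts the reaction; luminescence measured after 20 min.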

Assay [11] addresses Cytochrome P450 2C19 (Homo sapiens) (UniProt P33261). Description: Cytochrome P450 Family 2 Subfamily C Member 19 (CYP2C19) small molecule antagonists: luciferase reporter qHTS assay (AID 1671197). Also: nearly all actives have a fitted effect of over 65% in size. Also: potency is read from the fitted curve at half-maximal effect. In a few lines:
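Relative luminescence units recorded 20 min after the detection reagent stopped a 1 h, 37C CYP2C19 reaction on proluciferin substrate, which was started by NADPH regeneration following 10 min room-temperature compound preincubation; ketoconazole positive control.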
In general terms: In a reporter assay the amount or activity of a reporter protein is the signal.

Assay [12] deals with Cytochrome P450 2C9 (Homo sapiens) (UniProt P11712). Description: Cytochrome P450 Family 2 Subfamily C Member 9 (CYP2C9) small molecule antagonists: luciferase reporter qHTS assay (AID 1671198). Also: nearly all actives have a fitted effect of over 50% in size. Also: potency is read from the fitted curve at half-maximal effect. In a few lines: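 Enzyme-substrate mix preincubated with compound 10 min at room temperature; reaction started with NADPH regeneration solution, 1 h 37C. Luminescent luciferin product read after 20 min detection reagent.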

Assay [13] deals with Cytochrome P450 1A2 (Homo sapiens) (UniProt P05177). Nature of the assay: Cytochrome P450 Family 1 Subfamily A Member 2 (CYP1A2) small molecule antagonists: luciferase reporter qHTS assay (AID 1671199). Also: nearly all actives have a fitted effect of over 50% in size. Also: potency is read from the fitted curve at half-maximal effect. In a few lines: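 Steps: enzyme-substrate mix dispensed; test compounds and furafylline control pinned in; 10 min room temperature; NADPH regeneration solution added, 1 h; reaction stopped with luciferin detection reagent; luminescence read after 20 min.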

Assay [14] addresses Voltage-gated inwardly rectifying potassium channel KCNH2 (Homo sapiens) (UniProt Q12809). Description: Human Ether-a-go-go-Related Gene (hERG) channel small molecule antagonists: fluorescence cell-based qHTS assay (AID 1671200). Also: nearly all actives have a fitted effect of over 50% in size. Also: potency is read from the fitted curve at half-maximal effect. Put shortly: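 Fluorescence at 540 nm emission (480 nm excitation) was recorded kinetically for 2 min at 1-second intervals once the thallium-containing stimulus reached cells previously loaded with FluxOR II dye.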

The target of assay [15] is Cytochrome P450 3A4 (Homo sapiens) (UniProt P08684). Description: Cytochrome P450 Family 3 Subfamily A Member 4 (CYP3A4) small molecule antagonists: luciferase reporter qHTS assay (AID 1671201). Also: nearly all actives have a fitted effect of over 50% in size. Also: potency is read from the fitted curve at half-maximal effect. In a few lines: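 qHTS, 1536-well. CYP3A4 + proluciferin substrate, cpd 10 min RT → NADPH regen 1 h RT → detection reagent 20 min → luminescence (RLU). Ketoconazole positive control.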

A short description of assay [16]: Caspase-3/7 induction in HepG2 cells by small molecules, qHTS cell viability counter screen (AID 1346981). Also: nearly all actives have a fitted effect of over 30% in size. Also: potency is read from the fitted curve at half-maximal effect. Put shortly: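 In this quantitative HTS counter screen, compounds delivered in DMSO were left on unmodified HepG2 cells for 16 hr at 37 C. Viability was then determined fluorometrically with CellTiter-Fluor, in parallel with caspase-3/7 induction in the same wells.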

For assay [17], the target named is Nuclear receptor subfamily 1 group I member 2 (Rattus norvegicus) (UniProt Q9R1A7). Description: Rat pregnane X receptor (rPXR) activation by small molecules, qHTS assay (AID 1346983). Also: nearly all actives have a fitted effect of over 20% in size. Conditions: rPXR luciferase reporter cells, One-Glo luminescence, 24 h; max activation: active compounds read high. Put shortly:
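Luminescent readout (One-Glo luciferase, 30 min room temperature) followed 24 hr compound treatment at 37 C of rPXR cells plated 2,000 per well and preincubated 5hr; qHTS format with compounds delivered in DMSO.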

Where “and” joins values, the source holds several entries; their conditions need not be identical. Equal values may be shown once. Values without a mark were called inactive. Results filed as inconclusive are left out. Calls of active or inactive are those of the source. Unless noted, calls follow the shape of the dose curve; as a rule, active = well fitted curve in the direction sought with a large enough effect in the repeat runs; inconclusive = weak or mixed curves; inactive = no such curve, though single readings can be large; an effect the other way counts as inactive or inconclusive.
% is scaled to controls: 0 for no effect and ±100 for the full control effect.

Sequence of Cytochrome P450 2C19 (Homo sapiens) (P33261 whole entry, looked up): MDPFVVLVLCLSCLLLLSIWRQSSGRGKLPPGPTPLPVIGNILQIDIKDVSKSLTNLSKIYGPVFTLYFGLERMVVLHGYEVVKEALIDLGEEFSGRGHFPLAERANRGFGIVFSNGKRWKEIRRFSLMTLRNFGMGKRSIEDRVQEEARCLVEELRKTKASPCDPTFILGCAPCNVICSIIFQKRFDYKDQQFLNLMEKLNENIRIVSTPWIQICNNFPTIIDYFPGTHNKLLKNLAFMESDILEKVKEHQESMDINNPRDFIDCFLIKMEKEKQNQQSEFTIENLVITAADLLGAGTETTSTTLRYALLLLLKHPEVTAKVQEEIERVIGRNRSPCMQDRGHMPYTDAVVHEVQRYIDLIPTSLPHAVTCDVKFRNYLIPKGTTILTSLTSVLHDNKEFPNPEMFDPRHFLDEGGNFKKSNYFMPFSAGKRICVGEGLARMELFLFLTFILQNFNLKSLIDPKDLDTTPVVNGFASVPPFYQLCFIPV
Sequence of Nuclear receptor subfamily 1 group I member 2 (Homo sapiens) (O75469 whole entry, looked up): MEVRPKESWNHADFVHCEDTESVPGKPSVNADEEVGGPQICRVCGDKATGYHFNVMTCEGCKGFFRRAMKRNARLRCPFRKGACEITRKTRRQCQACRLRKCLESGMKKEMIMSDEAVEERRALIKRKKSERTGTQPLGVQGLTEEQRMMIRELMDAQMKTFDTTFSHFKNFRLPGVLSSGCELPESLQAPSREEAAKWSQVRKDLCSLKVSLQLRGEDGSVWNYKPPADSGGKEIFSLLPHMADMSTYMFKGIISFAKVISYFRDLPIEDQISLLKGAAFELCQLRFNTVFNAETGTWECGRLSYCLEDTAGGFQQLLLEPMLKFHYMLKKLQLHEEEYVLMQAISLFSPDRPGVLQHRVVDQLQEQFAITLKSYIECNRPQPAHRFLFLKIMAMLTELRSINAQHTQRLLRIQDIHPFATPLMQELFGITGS
Sequence of Cytochrome P450 2D6 (Homo sapiens) (P10635 whole entry, looked up): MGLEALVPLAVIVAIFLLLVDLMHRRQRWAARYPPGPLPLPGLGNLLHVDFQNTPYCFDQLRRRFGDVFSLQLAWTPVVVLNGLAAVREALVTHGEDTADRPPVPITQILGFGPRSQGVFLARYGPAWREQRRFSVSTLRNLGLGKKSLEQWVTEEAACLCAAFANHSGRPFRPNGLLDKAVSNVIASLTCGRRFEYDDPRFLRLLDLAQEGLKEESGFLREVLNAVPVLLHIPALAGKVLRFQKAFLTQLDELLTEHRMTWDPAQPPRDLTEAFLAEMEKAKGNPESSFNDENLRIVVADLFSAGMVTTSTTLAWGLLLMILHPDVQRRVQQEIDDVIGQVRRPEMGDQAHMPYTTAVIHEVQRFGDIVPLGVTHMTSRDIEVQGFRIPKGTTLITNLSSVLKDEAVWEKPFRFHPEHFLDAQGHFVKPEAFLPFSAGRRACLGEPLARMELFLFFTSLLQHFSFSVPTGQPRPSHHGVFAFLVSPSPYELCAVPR
Sequence of Cytochrome P450 1A2 (Homo sapiens) (P05177 whole entry, looked up): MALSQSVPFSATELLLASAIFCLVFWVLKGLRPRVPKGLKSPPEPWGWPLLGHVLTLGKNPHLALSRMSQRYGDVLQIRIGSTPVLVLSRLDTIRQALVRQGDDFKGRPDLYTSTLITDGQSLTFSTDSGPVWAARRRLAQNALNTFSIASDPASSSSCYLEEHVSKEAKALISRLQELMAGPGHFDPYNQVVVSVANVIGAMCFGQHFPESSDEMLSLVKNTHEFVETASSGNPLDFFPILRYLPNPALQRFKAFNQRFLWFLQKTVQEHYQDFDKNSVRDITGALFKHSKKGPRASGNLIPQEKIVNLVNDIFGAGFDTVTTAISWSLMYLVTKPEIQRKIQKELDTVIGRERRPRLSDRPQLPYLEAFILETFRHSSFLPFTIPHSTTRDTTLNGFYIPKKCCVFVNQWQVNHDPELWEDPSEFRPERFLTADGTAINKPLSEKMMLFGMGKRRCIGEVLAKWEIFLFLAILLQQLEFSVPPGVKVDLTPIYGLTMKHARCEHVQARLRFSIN
Sequence of Voltage-gated inwardly rectifying potassium channel KCNH2 (Homo sapiens) (Q12809 whole entry, looked up): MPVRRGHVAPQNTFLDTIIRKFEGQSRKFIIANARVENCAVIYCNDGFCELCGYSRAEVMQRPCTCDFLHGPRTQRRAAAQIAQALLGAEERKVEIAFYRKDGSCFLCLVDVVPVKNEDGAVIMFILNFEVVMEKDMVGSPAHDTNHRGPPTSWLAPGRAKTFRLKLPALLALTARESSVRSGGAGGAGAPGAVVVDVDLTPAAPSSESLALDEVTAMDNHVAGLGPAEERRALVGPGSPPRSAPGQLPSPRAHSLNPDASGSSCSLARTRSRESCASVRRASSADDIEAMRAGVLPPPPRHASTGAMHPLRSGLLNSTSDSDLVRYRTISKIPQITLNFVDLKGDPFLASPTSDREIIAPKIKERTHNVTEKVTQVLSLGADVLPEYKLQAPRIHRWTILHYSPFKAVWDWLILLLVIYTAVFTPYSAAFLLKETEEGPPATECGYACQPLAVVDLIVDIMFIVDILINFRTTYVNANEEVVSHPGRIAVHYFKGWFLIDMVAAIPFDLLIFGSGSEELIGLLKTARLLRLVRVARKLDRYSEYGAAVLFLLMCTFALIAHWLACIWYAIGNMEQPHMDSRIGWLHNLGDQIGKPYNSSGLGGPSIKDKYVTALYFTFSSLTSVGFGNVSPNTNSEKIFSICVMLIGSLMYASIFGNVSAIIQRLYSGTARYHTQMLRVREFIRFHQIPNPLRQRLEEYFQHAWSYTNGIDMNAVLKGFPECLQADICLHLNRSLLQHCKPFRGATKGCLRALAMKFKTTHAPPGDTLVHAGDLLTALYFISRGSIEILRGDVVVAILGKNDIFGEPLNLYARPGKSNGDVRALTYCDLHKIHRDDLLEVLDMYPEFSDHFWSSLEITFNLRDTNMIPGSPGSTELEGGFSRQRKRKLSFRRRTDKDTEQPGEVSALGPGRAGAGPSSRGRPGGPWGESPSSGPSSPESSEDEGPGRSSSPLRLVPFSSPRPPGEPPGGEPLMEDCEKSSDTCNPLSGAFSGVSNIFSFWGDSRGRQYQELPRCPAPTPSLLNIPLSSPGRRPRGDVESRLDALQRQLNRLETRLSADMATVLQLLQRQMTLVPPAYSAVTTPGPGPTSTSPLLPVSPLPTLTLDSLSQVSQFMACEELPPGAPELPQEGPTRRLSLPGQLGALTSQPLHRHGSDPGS
Sequence of Acetylcholinesterase (Homo sapiens) (P22303 whole entry, looked up): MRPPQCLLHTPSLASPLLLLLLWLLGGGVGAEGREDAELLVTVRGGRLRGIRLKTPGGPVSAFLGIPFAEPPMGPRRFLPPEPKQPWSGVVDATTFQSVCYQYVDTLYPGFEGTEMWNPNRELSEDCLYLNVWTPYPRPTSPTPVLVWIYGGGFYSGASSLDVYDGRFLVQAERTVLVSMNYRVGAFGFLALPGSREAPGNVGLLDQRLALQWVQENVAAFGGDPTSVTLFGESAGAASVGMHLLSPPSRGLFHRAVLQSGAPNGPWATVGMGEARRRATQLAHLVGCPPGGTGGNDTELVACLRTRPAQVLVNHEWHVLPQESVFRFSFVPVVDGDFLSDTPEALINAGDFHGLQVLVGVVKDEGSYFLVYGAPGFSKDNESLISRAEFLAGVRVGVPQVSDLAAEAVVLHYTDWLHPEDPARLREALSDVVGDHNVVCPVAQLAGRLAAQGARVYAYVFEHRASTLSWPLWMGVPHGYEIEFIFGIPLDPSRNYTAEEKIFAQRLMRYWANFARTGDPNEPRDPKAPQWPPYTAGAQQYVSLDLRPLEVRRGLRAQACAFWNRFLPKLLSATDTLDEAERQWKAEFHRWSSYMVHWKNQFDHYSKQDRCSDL
Sequence of Cytochrome P450 2C9 (Homo sapiens) (P11712 whole entry, looked up): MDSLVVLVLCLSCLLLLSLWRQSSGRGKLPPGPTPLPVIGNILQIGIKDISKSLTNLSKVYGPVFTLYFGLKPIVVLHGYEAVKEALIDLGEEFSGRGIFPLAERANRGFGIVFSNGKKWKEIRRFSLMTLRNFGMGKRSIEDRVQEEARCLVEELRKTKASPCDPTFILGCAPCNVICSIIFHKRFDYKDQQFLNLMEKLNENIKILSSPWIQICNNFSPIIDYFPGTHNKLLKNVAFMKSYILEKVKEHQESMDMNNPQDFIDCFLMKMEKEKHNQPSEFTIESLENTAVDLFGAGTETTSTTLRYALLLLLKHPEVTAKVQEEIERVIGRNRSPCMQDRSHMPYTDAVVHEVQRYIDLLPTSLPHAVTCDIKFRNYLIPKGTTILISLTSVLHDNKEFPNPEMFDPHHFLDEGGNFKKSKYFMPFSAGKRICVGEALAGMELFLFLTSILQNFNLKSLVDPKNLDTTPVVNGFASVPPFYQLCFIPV
Sequence of Cytochrome P450 3A4 (Homo sapiens) (P08684 whole entry, looked up): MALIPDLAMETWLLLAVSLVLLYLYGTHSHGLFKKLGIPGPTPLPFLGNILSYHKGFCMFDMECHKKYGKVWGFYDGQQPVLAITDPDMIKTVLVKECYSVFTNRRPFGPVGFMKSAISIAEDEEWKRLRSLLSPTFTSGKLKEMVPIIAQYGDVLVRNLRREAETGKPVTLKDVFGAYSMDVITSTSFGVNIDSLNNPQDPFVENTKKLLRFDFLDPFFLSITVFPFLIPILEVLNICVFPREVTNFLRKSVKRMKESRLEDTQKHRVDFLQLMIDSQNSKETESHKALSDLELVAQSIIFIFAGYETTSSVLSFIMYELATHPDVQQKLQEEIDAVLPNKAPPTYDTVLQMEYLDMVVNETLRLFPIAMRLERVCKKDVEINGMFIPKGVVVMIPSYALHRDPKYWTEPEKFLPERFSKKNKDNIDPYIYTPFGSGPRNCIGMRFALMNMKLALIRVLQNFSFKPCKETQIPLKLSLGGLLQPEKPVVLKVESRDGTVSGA

Consider `CCCCN(CCCC)C(=S)[S-].CCCCN(CCCC)C(=S)[S-].[Ni+2]`, for which the Potency entry in assay [1], in assay [2], in [3], in [4], in assay [5] and in assay [6] was “inactive” throughout. Also, the Potency entry in assay [7], in assay [8], in assay [9], in assay [10], in assay [11] and in [12] was “inactive” throughout. Further, the Potency entry in assay [13], in [14] and in assay [15] was “inactive” throughout.
For `CCCCn1cc[n+](C)c1` (tested in a mixture with another compound), the Potency entry in assay [1], in [2], in assay [3], in [4], in [16] and in assay [14] was “inactive” in each case.
As to `CN`, the Potency result in [1], in assay [2], in assay [3], in [4], in assay [16] and in assay [14] was “inactive” throughout.
As for `C=C(C)C(=O)[O][Sn]([CH2]CCC)([CH2]CCC)[CH2]CCC`, the Potency in [1] is 0.306 µM (active); in [2], 2.17 µM (active); in [3] it was 0.306 µM (active); in assay [4], 0.433 µM (active); in assay [16] it was 2.43 µM (active); in [5] it was 0.193 µM (active). For the same compound, the Potency in [10] is 2.24 µM (active); in assay [11] it was 0.71 µM (active); in [12], 11.2 µM (active); in assay [14] it was 4.9 µM (active); in assay [15] it was 22.4 µM (active). For the same compound, the Potency entry in assay [7], in assay [8] and in [9] was “inactive” each time.
As to `ClC1(Cl)C2(Cl)C3(Cl)C4(Cl)C(Cl)(Cl)C5(Cl)C3(Cl)C1(Cl)C5(Cl)C24Cl` (configuration not stated), the Potency entry in [1], in assay [2], in [3], in [4], in [5] and in [6] was “inactive” each time. The Potency result in assay [7], in [8], in assay [9], in assay [10], in [11] and in assay [13] was “inactive” in each case. Besides, the Potency entry in assay [14] and in [15] was “inactive” each time.
For `COc1ccc2c3c1O[C@H]1[C@H](O)CC[C@H]4[C@@H](C2)N(C)CC[C@@]341`, the Potency entry in [1], in [2], in assay [3], in assay [4], in assay [16] and in [6] was “inactive” throughout. Further, the Potency result in assay [7], in [8], in assay [9], in [10], in [11] and in [13] was “inactive” in each case. In assay [14], the Potency result is “inactive”.
As to `C[C@]12C/C(=C/O)C(=O)C[C@@H]1CC[C@@H]1[C@@H]2CC[C@@]2(C)[C@H]1CC[C@]2(C)O`, the Potency result in [1], in [2], in assay [4], in assay [16], in [7] and in assay [8] was “inactive” each time. Further, the Potency result in [9], in assay [10], in assay [11], in [13] and in assay [14] was “inactive” in each case. Besides, the Potency was 43.7 µM (active) in assay [3]; 35.9 µM (active) and 27.5 µM (active) in assay [12]. Moreover, the max activation in [17] is 1.42%.
Regarding `C=CCOC(=O)c1ccccc1N`, the Potency entry in assay [1], in assay [2], in assay [3], in assay [4], in [16] and in [5] was “inactive” in each case. In addition, the Potency result in assay [7], in [8], in assay [9] and in [14] was “inactive” in each case. The Potency was 63.7 µM (active) in [10]; 25.4 µM (active) in assay [11]; 35.8 µM (active) in assay [12]; 7.15 µM (active) in assay [13]; 40.2 µM (active) in assay [15].

The record behind these values is PubChem BioAssay (Tox21).
